“And” between values parts separate entries of the source, which are not always exact repeats. Equal entries are not always repeated. Compounds without any hit were thinned out: in the full panel of roughly 83,000, 20% have a hit.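 How to read the values: 0–100, growth inhibition (40 = 60% inhibited); 0, no net growth; -100 to 0, cell death (-40 = 40% of starting cells died; -100 = all dead).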 The source made the active and inactive calls. The calls were made as follows: active = growth percent below 10; inactive = the rest.
How the values were obtained:
Experiment in all cases: NCI-60 one-dose screen, 48 h (100 = growth as untreated, 0 = no growth, -100 = all killed)
[1] = test system: NCI-H23 lung; settings: 10 µM unless noted
[2] = test system: NCI-H226 lung; settings: 10 µM unless noted
[3] = test system: NCI-H322M lung; settings: 10 µM unless noted
[4] = test system: HOP-62 NSCLC; settings: 10 µM unless noted
[5] = test system: NCI-H460 lung; settings: 10 µM unless noted
[6] = test system: HOP-92 NSCLC; settings: 10 µM
[7] = test system: NCI-H522 lung; settings: 10 µM
[8] = test system: A549/ATCC NSCLC; settings: 10 µM unless noted
[9] = test system: 786-0 renal; settings: 10 µM unless noted
[10] = test system: COLO 205 colon; settings: 10 µM unless noted
[11] = test system: DU-145 prostate; settings: 10 µM unless noted
[12] = test system: K-562 leukemia; settings: 10 µM unless noted
[13] = test system: MALME-3M melanoma; settings: 10 µM unless noted
[14] = test system: MDA-MB-231 breast; settings: 10 µM unless noted
[15] = test system: RXF 393 renal; settings: 10 µM unless noted
[16] = test system: SF-268 CNS; settings: 10 µM unless noted
[17] = test system: SF-295 CNS; settings: 10 µM unless noted
[18] = test system: SF-539 CNS; settings: 10 µM unless noted
[19] = test system: M14 melanoma; settings: 10 µM unless noted
[20] = test system: UACC-257 melanoma; settings: 10 µM unless noted

Measured: growth

CC(C)NC(=O)N/C=C(\C#N)C(N)=O
inactive: [1] 92.7% | [2] 97.5% | [3] 99.5% | [4] 88.2% | [5] 91.1% | [6] 96.6% | [7] 87.2% | [8] 111% | [9] 99% | [10] 103% | [11] 107% | [12] 116% | [13] 89.3% | [14] 111% | [15] 98.9% | [16] 101% | [17] 102% | [18] 97.9% | [19] 95.3%

Cl
inactive: [1] 97.5% | [2] 105% | [5] 107% | [8] 103% | [9] 104% | [10] 115% | [11] 119% | [13] 116% | [14] 115% | [15] 117% | [16] 116% | [17] 99.2% | [18] 111% | [20] 105% | [19] 107%

C/C(=C\c1ccccc1)c1ccccn1
inactive: [1] 107% | [2] 90.9% | [3] 96.8% | [4] 105% | [5] 105% | [6] 105% | [7] 109% | [8] 115% | [9] 104% | [10] 114% | [11] 112% | [12] 105% | [13] 102% | [14] 91% | [16] 99.3% | [17] 113% | [18] 98.1% | [20] 105% | [19] 108%

NC(=O)NCCCC(N)C(=O)O (stereo not given)
inactive: [1] 103% | [2] 98.2% | [3] 88.6% | [4] 98.4% | [5] 108% | [8] 104% | [9] 101% | [10] 106% | [11] 101% | [12] 97.9% | [13] 93.1% | [14] 104% | [15] 106% | [16] 104% | [17] 117% | [18] 103% | [20] 102% | [19] 100%

N#CC(C#N)N=Nc1cc(Cl)ccc1Cl
inactive: [1] 106% | [2] 104% | [4] 104% | [5] 102% | [7] 89.8% | [8] 98.4% | [9] 102% | [10] 110% | [11] 111% | [12] 95.3% | [14] 91.7% | [15] 115% | [16] 95% | [18] 99.8% | [20] 92% | [19] 98.5%

CC(C)C(C)(C)c1ccc(O)cc1
inactive: [1] 103% | [2] 99.3% | [3] 102% | [4] 104% | [5] 104% | [7] 99.7% | [8] 102% | [10] 108% | [11] 107% | [12] 50.4% | [13] 107% | [14] 108% | [15] 112% | [16] 99.8% | [17] 118% | [18] 99.4% | [20] 104% | [19] 105%

CCCCNc1ccc(Nc2ccccc2)cc1
inactive: [1] 41.7% | [2] 73.3% | [3] 98.3% | [4] 106% | [5] 76.7% | [6] 63.7% | [7] 31.2% | [8] 70.1% | [9] 92.9% | [10] 85% | [11] 84% | [12] 48.9% | [13] 54.8% | [14] 64.4% | [15] 83.9% | [16] 110% | [17] 56.3% | [18] 83.8% | [20] 62.7% | [19] 87.5%

O=[N+]([O-])c1cccc(SSc2cccc([N+](=O)[O-])c2)c1
inactive: [1] 98.8% | [2] 106% | [3] 116% | [4] 89.8% | [5] 109% | [7] 96.8% | [8] 100% | [9] 103% | [10] 82.1% | [11] 112% | [12] 94.3% | [13] 97.2% | [14] 95.4% | [15] 123% | [16] 106% | [17] 108% | [18] 102% | [20] 110% | [19] 94.2%

CCCCOC(=O)/C=C\C(=O)NC(N)=O
inactive: [1] 85.7% | [2] 96.6% | [3] 96.4% | [4] 95.1% | [5] 101% | [8] 95.8% | [9] 97.4% | [10] 87.7% | [11] 91.1% | [12] 82.3% | [13] 92.3% | [14] 75.5% | [16] 96.6% | [17] 103% | [18] 95.7% | [20] 77.8% | [19] 92.1%
active: [7] -30.6% | [15] -13.6%

c1ccc(-c2nc3ccccc3s2)cc1
inactive: [1] 88.2% | [3] 81.1% | [4] 76.3% | [5] 97.5% | [6] 82.4% | [8] 105% | [9] 105% | [10] 110% | [11] 113% | [12] 102% | [13] 97.5% | [14] 68.5% | [15] 106% | [16] 95% | [17] 97.9% | [18] 96% | [20] 98.5% | [19] 97.3%

O=C(/C=C/c1ccccc1)c1ccccc1
inactive: [1] 84.6% | [2] 126% | [3] 115% | [4] 94.9% | [5] 93.1% | [7] 84.8% | [8] 96.3% | [9] 86.9% | [10] 114% | [11] 97.7% | [13] 128% | [14] 110% | [15] 114% | [16] 97.2% | [17] 99.1% | [18] 88.2% | [20] 106% | [19] 98.1%

CC1CCC2(OC1)OC1CC3C4CC=C5CC(O)CCC5(C)C4CCC3(C)C1C2C (stereo not given)
active: [20] -3.06%
inactive: [1] 104% | [2] 92.2% | [3] 113% | [4] 66.6% | [5] 103% | [6] 26.6% | [7] 103% | [8] 27.3% | [10] 111% | [11] 107% | [12] 97.3% | [13] 120% | [14] 100% | [16] 89.6% | [17] 119% | [18] 91.2% | [19] 102%

O=CN1CCCCC1
inactive: [1] 91.5% | [2] 105% | [3] 99.4% | [4] 102% | [5] 112% | [6] 120% | [7] 104% | [8] 122% | [9] 102% | [10] 136% | [11] 114% | [12] 104% | [13] 103% | [14] 104% | [16] 105% | [17] 97.8% | [18] 99.8% | [20] 104% | [19] 121%

ClCCOCCOc1ccc(C2CCCCC2)cc1
inactive: [1] 113% | [2] 92.4% | [3] 121% | [4] 92.3% | [5] 106% | [6] 87.9% | [7] 93.8% | [8] 86.6% | [9] 88.8% | [10] 111% | [11] 102% | [12] 118% | [14] 103% | [15] 101% | [16] 109% | [17] 97.1% | [18] 102% | [20] 91.2% | [19] 108%

O=C(CO)C(O)C(O)C(O)C(O)CO (stereo not given)
inactive: [1] 104% and 102% | [2] 96.2% and 101% | [3] 107% and 105% | [4] 105% | [5] 109% and 108% | [6] 116% and 105% | [7] 102% and 108% | [8] 97.5% and 96.1% | [9] 105% | [10] 107% and 103% | [11] 110% and 109% | [12] 108% and 117% | [13] 109% and 117% | [15] 119% and 117% | [16] 102% and 104% | [17] 105% and 102% | [18] 107% and 96.5% | [20] 93.9% and 95.8% | [19] 103% and 96.2%

Cc1ccc(S(=O)(=O)c2ccccc2)cc1
inactive: [1] 54.5% | [2] 85.6% | [3] 57.1% | [4] 44.2% | [5] 20.7% | [6] 58.7% | [8] 41.7% | [10] 18.4% | [11] 26.3% | [12] 23.2% | [13] 66.6% | [14] 50% | [15] 39.3% | [16] 47.9% | [18] 28.7% | [19] 15.4%
active: [17] 2.7% | [20] 8.5%

CCCCCCCCCCNC(=O)CI
inactive: [2] 76.7% | [3] 96.8% | [5] 101% | [8] 95.1% | [11] 99.1% | [16] 37.1% | [18] 39.1% | [20] 66.3%
active: [1] -48.8% | [4] -20.8% | [6] -79% | [9] -81.2% | [10] -20% | [12] 0.309% | [14] 9.39% | [15] -86.5% | [19] -24.8%

Nc1ncnc2c1ncn2C1OC(COP(=O)(O)O)C(O)C1O (stereo not given)
inactive: [1] 110% | [2] 113% | [4] 115% | [6] 103% | [7] 114% | [8] 114% | [9] 105% | [10] 130% | [11] 120% | [12] 119% | [14] 102% | [15] 131% | [16] 126% | [18] 105% | [20] 110% | [19] 111%
